System: HepG2
Assay: GSK_TCMDC: Percent inhibition of human HepG2 cell line. Test compounds present at 10uM.
Format: functional

Compound | Inhibition [%]
Cc1c(Cl)cccc1N=C(S)NN=Cc1ccccn1 | 58
Cc1c(C(=O)N2CCc3cc4nccc(N5CCN6CCC[C@H]6C5)c4cc32)cnn1-c1ccc(C#N)cc1.Cl | 0
CC(C)c1cn2c3c(cc(C(=O)N[C@@H](Cc4ccccc4)[C@H](O)CNC4CCOCC4)cc13)N(C)S(=O)(=O)CC2.O=CO | 9
Cc1nn(CC(C)C)c2sc(C(=O)Nc3nc(-c4ccccn4)cs3)cc12 | 29
Cc1nc(N)nc(N)c1CCCOc1cccc(Cl)c1 | 16
COc1ccc(C(=O)C2CCN(CCCCNC(=O)c3ccc(NC(=O)c4cc(Cl)cc(Cl)c4)cc3)CC2)cc1 | 35
O=C(Nc1ccc(OC2CCN(Cc3ccc(F)cc3)CC2)c(Cl)c1)c1ccoc1.O=C(O)C(F)(F)F | 0
CS(=O)(=O)CCNc1nccc(N2CCc3ncnc(Nc4ccc(OCc5cccc(F)c5)c(Cl)c4)c3C2)n1 | 8
Cc1ccc(C)c(Cn2c(N3CCC(C(=O)NCc4cccs4)CC3)nc3ccccc32)c1 | 0
O=C(/C=C/c1ccc(Cl)c(Cl)c1)N1CCC(CCN2CCC(c3c[nH]c4ccccc34)CC2)CC1 | 56
Br.CCc1c(CCNCCCCCCNCCc2ccc([N+](=O)[O-])cc2)ccc(O)c1O | 5
O=C(Nc1ccccc1)c1ccc(-c2cc3ccncc3cc2OC2CCNCC2)s1 | 0
C[C@@H]([C@@H](CCCc1ccc(Cl)cc1)C(=O)N[C@H](C(=O)Nc1cccnc1)C(C)(C)C)N(O)C=O | 7
O=C(Nc1ccc(C(=O)Oc2ccc3ccccc3c2)cc1)N[C@@H](Cc1ccc(O)cc1)C(=O)NC1CCN(Cc2ccc(O)cc2)C1.O=C(O)C(F)(F)F (stereo not given in full) | 1
CCNc1cc(C(=O)N[C@@H](Cc2ccccc2)[C@H](O)CNCc2cc(C#N)ccc2OC)cc(N2CCCC2=O)c1.O=C(O)C(F)(F)F | 0
Cl.Oc1ccc(Cc2cc(Oc3c(I)cc(CCc4ncc[nH]4)cc3I)ccc2O)cc1 | 10
CC(C)[C@H](NC(=O)c1ccc(O)c(-c2ccc(Cl)c(Cl)c2)c1)C(=O)NCCN(C)C | 0
COc1ccc(N2CCc3c(-c4cccc5cnccc45)cc(C)nc32)c(C)c1 | 20
CC(=O)Nc1sc(C)c(C)c1CN1CCc2ccccc2C1 | 0
CC(C)Cn1c(Sc2ccc(C#N)c([N+](=O)[O-])c2)nnc1-c1ccccc1 | 17

Compound | Inhibition [%]
Cc1noc(-c2ccc(NC[C@@H](C)NC[C@H](O)c3cccc(Cl)c3)cc2)n1 | 11
CCN(CC)CCN(Cc1ccc(-c2ccc(C(F)(F)F)cc2)cc1)C(=O)Cn1c(CCc2cccc(C#N)c2)nc(=O)c2ccccc21.O=C(O)C(O)C(O)C(=O)O | 36
COc1ccc(C(=O)Nc2nonc2-c2ccc(OC)c(OC)c2)cc1Cl | 6
CCc1nc2c(cnn2CC)c(NC2CCOCC2)c1CNC(=O)N1CCOCC1 | 0
COc1nc2c(N3CCN(CCNCc4ccc5c(n4)NC(=O)CO5)CC3)ccnc2cc1F.Cl | 18
CCN(CC)CCN(Cc1ccc(-c2ccc(C(F)(F)F)cc2)cc1)C(=O)Cn1c(CCc2ccc(F)c(C#N)c2)nc(=O)c2ccccc21.O=C(O)C(O)C(O)C(=O)O | 18
COc1ccc(NC(=O)CCNc2cc(C)nc(Nc3ccccc3)n2)cc1.O=C(O)C(F)(F)F | 0
NS(=O)(=O)c1ccc(CNC(=O)c2cnc3c(O)cccc3c2Nc2cccc(NC(=O)c3ccc(Cl)c(Cl)c3)c2)cc1.O=C(O)C(F)(F)F | 56
Cc1c(CN2CCCCC2)cccc1OCCCNc1nc(NCCc2ccc(O)cc2)nc(N2CCNCC2)n1.O=C(O)C(F)(F)F | 26
O=C(Nc1cccc(F)c1)c1ccc(C(=O)NC2CCN(CC3CCCCC3)CC2)cc1.O=C(O)C(F)(F)F | 22
N#Cc1cccc(NC(=O)c2ccc(S(=O)(=O)NCC3CCCN3CC3CCCCC3)cc2)c1.O=C(O)C(F)(F)F (stereo not given) | 25
CN(C)CCNCc1ccc(-c2ccc3c(Nc4ccc(F)cc4Cl)ccnc3c2)o1 | 31
CN(C)CC(O)COc1ccc(Nc2ncc([N+](=O)[O-])c(Nc3ccccc3O)n2)cc1.O=C(O)C(F)(F)F (stereo not given) | 47
Br.CC1(C)NC(N)=NC(=N)N1OCCCOc1cc(Cl)cc(Cl)c1 | 62
CC(C)CCn1c(Sc2ccc(C#N)c([N+](=O)[O-])c2)nnc1-c1ccc(Cl)cc1 | 25
CC1CCCCC1N(C)C1CCN(CCCNC(=O)C=Cc2cccc(C(F)(F)F)c2)CC1 (stereo not given) | 47
CCOc1cc(C(=O)NCC2CCN(CC3CCCCC3)CC2)ccc1-c1nc2cc(Cl)ccc2[nH]1 | 14
CN1CCN(c2ccnc3ccc(NC(=O)Nc4ccc5c(c4)CCCC5=O)cc23)CC1 | 8
COc1ccc(CCNCCCCCNCCCc2ccc(Cl)cc2)cc1OC.Cl | 24
COc1cc(NC(=O)c2ccc3c(=O)n(Cc4ccccc4)c(=S)[nH]c3c2)cc(OC)c1OC | 6

Reference: ChEMBL document CHEMBL1157539, “Thousands of chemical starting points for antimalarial lead identification” (Nature, 2010)
